Only some compounds are listed: those with a hit (about 6.5% of all), similar ones and a draw of the others.
HT1080 IDH1KD tx = HT-1080 IDH1 knockdown cell toxicity (counter line); hit rate 2% among 360,000; Potency, µM (doses to about 46.1 µM), most hits filed as cytotoxic; HT-1080 IDH1 knockdown viability, ATP luminescence, 48 h
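IDH1KD HT-1080 cells, 750/well, RPMI + 5% FBS; compound pinned after 2 h settling; 48 h, 37 °C; CellTiter-Glo luminescence; % activity normalised to DMSO and no-cell wells; curves fitted, classed by r2 and efficacy.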
TGFb SMAD3 inh = TGF-b pathway inhibition | HepG2 CAGA-GFP TGF-b/SMAD3 reporter, GFP fluorescence, 18 h; TGF-beta stimulated, 500 pg/mL final | Potency, µM (top dose mostly 46.1 µM), hits mostly inhibitors | hit rate 1.2% among 410,000 | AID 588855; note: nearly all actives have a fitted effect of over 65% in size
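Cell-based qHTS in HEPG2 carrying a CAGA-GFP Smad reporter; compounds added before 500 pg/mL final TGF-beta, 18 h incubation at 37 degrees C, GFP fluorescence quantified per cell by imaging cytometry.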
Giardia killer = kills Giardia lamblia | Giardia lamblia trophozoite viability | hit rate 0.15% among 340,000 | activity change, % at 7.66 µM, hits read low; in the data active = activity change below about -80%; inconclusive = between about -30% and that limit;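 note: parasites exposed to compound for two days anaerobically before the ATP read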
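Trophozoite viability was measured as ATP-dependent luminescence, read 15-30 min after reagent addition. Before that, parasites at 100 cells/well were exposed to compounds for 48 h, anaerobically, at 37 deg C.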
HT1080NT lethal = kills 2HG-producing HT-1080-NT fibrosarcoma cells. HT-1080-NT fibrosarcoma viability, CellTiter-Glo ATP luminescence, 48 h. Potency, µM (top dose mostly 46.1 µM), usual class: cytotoxic. hit rate 1.6% among 360,000;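 note: NT is the 2HG producing partner of a matched IDH1 knockdown line; nearly all actives have a fitted effect of over 55% in size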
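A 48-hour cytotoxicity screen used HT-1080-NT cells plated 2 hours before compound delivery. ATP-based CellTiter-Glo luminescence measured viability, normalized to DMSO and no-cell controls.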
IL1B secr inh = inhibitors of inflammasome signaling (IL-1 beta secretion); AID 743279; hit rate 4.7% among 360,000; activity change, % at 57.5 µM; THP-1 LPS/ATP IL-1B secretion, AlphaLISA, 16 h; stronger effect = lower value; in the data active = activity change below about -50%; inconclusive = mostly about -30% to -49%
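THP-1 cells pretreated 1 hr with compounds (up to 57.5 uM final), then stimulated with LPS (250 ng/mL final) plus ATP (1.25 mM final); secreted IL-1B measured by AlphaLISA after 16 hr, decreased signal indicating inhibition.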
HepG2 tox-1 = counter-screen for TGF-b inhibitors: cytotoxicity in HepG2 cells; HepG2 CAGA-GFP viability, ATP luminescence, 18 h; Potency, µM (doses to about 46.1 µM), hits mostly cytotoxic; hit rate 0.76% among 410,000; AID 588856
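HepG2 CAGA-GFP cells (1000/well, DMEM with 1% FBS) received compound, then TGF-beta at 500 pg/mL final, and were incubated 18 hours at 37 degrees C. Viability was read by CellTiter-Glo luminescence. Media-only wells were set as complete cell-killing and DMSO as no toxicity.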
TGFb confirm = confirmation of TGF-b signaling inhibitors in HepG2 reporter cells; shares compounds with TGFb SMAD3 inh; HepG2 CAGA-GFP TGF-b reporter, GFP fluorescence, 18 h; cells stimulated with TGF-beta, 500 pg/mL; hit rate 63% among 1,600; Potency, µM (top dose mostly 46.1 µM), usual class: inhibitors; AID 720534; note: nearly all actives have a fitted effect of over 65% in size
HepG2 tox-2 = HepG2 cytotoxicity, TGF-b inhibitor counterscreen; shares compounds with TGFb SMAD3 inh; HepG2 CAGA-GFP viability, ATP luminescence, 18 h; cells stimulated with TGF-beta, 500 pg/mL; Potency, µM (top dose mostly 46.1 µM), actives largely listed as inhibitors; hit rate 27% among 1,600; note: nearly all actives have a fitted effect of over 70% in size
TGFb CCL64 inh = orthogonal confirmation of TGF-b inhibitors in CCL64 cells; shares compounds with TGFb SMAD3 inh; CCL64 CAGA-GFP reporter, TGF-b stimulated, GFP fluorescence, 18 h; Potency, µM (doses to about 46.1 µM), most hits filed as inhibitors; hit rate 41% among 1,600; AID 720536; note: nearly all actives have a fitted effect of over 65% in size
TGFb COP inh = blocks TGF-b signaling in HepG2 COP reporter | HepG2 COP-GFP TGF-b reporter, GFP fluorescence, 18 h; cells stimulated by added recombinant TGF-beta | Potency, µM (titrated, usually from 46.1 µM), hits mostly inhibitors | shares compounds with TGFb SMAD3 inh | hit rate 3% among 1,600; note: nearly all actives have a fitted effect of over 70% in size
Of the large screens only hits and unclear results are named; the others gave an inactive call (follow-up assays come after a bar, where shown). Unless noted, calls come from the whole dose curve; as a rule, active = well fitted curve in the direction sought with a large enough effect; inconclusive = small, poorly fitted or top-dose-only effect, or another doubt; inactive = no such curve, though single readings can be large; an effect the other way counts as inactive or inconclusive.

CC(NC(=O)c1ccco1)C(=O)OCC(=O)N1CCCCCC1 (stereo unspecified)	none
CC(C)(C)c1ccc(/C=C2\SC(=O)N(CCNC(=O)c3cccc(S(=O)(=O)N4CCOCC4)c3)C2=O)cc1	TGFb SMAD3 inh 12.6µM | TGFb confirm 7.31µM | HepG2 tox-2 inconclusive | TGFb CCL64 inh inconclusive | TGFb COP inh inactive
Cn1nnnc1Sc1ccc([N+](=O)[O-])cc1Cl	none
CC(=O)NCCc1ccc(C(=O)COC(=O)c2ccc(C)s2)cc1	none (no result: Giardia killer)
COc1ccc(CNC(=O)C[C@H]2C[C@H](C(=O)N(C(C)C)C(C)C)[C@@]3(C)c4[nH]c5ccc(Cl)cc5c4CCN3C2=O)cc1OC	TGFb SMAD3 inh 14.1µM | TGFb confirm 8.2µM | HepG2 tox-2 inconclusive | TGFb CCL64 inh inconclusive | TGFb COP inh inactive
CCCCCCn1cnc2c(oc3nc4c(cc32)CCCC4)c1=O	none
CC(=O)c1cccc(NC(=O)/C=C/c2ccc([N+](=O)[O-])s2)c1	HT1080 IDH1KD tx inconclusive, TGFb SMAD3 inh 7.08µM, HT1080NT lethal inconclusive, IL1B secr inh -103.8 | TGFb confirm 4.11µM | HepG2 tox-2 11.6µM | TGFb CCL64 inh 2.06µM | TGFb COP inh inactive
CCSc1nsc(NC(=O)Nc2cccc(F)c2)n1	HT1080 IDH1KD tx 6.51µM, TGFb SMAD3 inh 7.08µM, HT1080NT lethal 11.6µM, IL1B secr inh -95.0 | TGFb confirm 7.31µM | HepG2 tox-2 6.51µM | TGFb CCL64 inh inconclusive | TGFb COP inh inactive
Cn1cnnc1SC1c2cccc3cccc(c23)C1NS(=O)(=O)c1ccccc1 (stereo unspecified)	none
CC(C)CC(NC(=O)c1cccs1)c1nnc(SCc2ccc(Cl)c(Cl)c2)n1C (stereo unspecified)	TGFb SMAD3 inh 5.6µM, IL1B secr inh inconclusive | TGFb confirm 18µM | HepG2 tox-2 18µM | TGFb CCL64 inh inconclusive | TGFb COP inh inactive
O=S(=O)(/C(=C\c1ccc(C(F)(F)F)cc1)c1nc2ccccc2[nH]1)c1ccccc1	HT1080 IDH1KD tx 1.46µM, TGFb SMAD3 inh 4.47µM, HT1080NT lethal 1.84µM, IL1B secr inh -96.0, HepG2 tox-1 17.8µM | TGFb confirm 2.91µM | HepG2 tox-2 2.59µM | TGFb CCL64 inh 3.26µM | TGFb COP inh inconclusive
COc1ccc(/C=C(\NC(=O)c2ccccc2)C(=O)N2CCN(C)CC2)cc1OC	none
O=c1[nH]c(C2CCN(S(=O)(=O)c3ccc(F)cc3)CC2)nc2c1nnn2Cc1ccc2c(c1)OCCO2	TGFb SMAD3 inh 16µM, HT1080NT lethal inconclusive, IL1B secr inh inconclusive | TGFb confirm 15µM | HepG2 tox-2 inactive | TGFb CCL64 inh inconclusive | TGFb COP inh inactive
CC(=O)Nc1nc(C)c(-c2csc(Nc3cccc([N+](=O)[O-])c3)n2)s1	HT1080 IDH1KD tx inconclusive, TGFb SMAD3 inh inconclusive, HT1080NT lethal inconclusive, IL1B secr inh -51 | TGFb confirm inactive | HepG2 tox-2 inconclusive | TGFb CCL64 inh inconclusive | TGFb COP inh inactive
O=C(COC(=O)/C=C/c1ccc(Cl)cc1)NC(=O)NCc1ccccc1	HT1080 IDH1KD tx inconclusive, HT1080NT lethal inconclusive
CCc1cc(C(=O)N(CCCOC)c2c(N)n(Cc3ccccc3)c(=O)[nH]c2=O)sc1C	none
COc1ccccc1N1CCN(Cc2cc(Br)c(O)c3ncccc23)CC1	HT1080 IDH1KD tx inconclusive, TGFb SMAD3 inh inconclusive, HT1080NT lethal inconclusive | TGFb confirm inconclusive | HepG2 tox-2 inactive | TGFb CCL64 inh 4.1µM | TGFb COP inh inactive
O=C(CSc1nnc(-c2ccc(F)cc2)c2ccccc12)Nc1ccccc1	TGFb SMAD3 inh 12.6µM, IL1B secr inh -61.4 | TGFb confirm 14.6µM | HepG2 tox-2 inactive | TGFb CCL64 inh inactive | TGFb COP inh inactive
CCCSc1nsc(NC(=O)Nc2ccc(F)cc2F)n1	TGFb SMAD3 inh 8.91µM, HT1080NT lethal inconclusive | TGFb confirm 6.51µM | HepG2 tox-2 5.8µM | TGFb CCL64 inh 7.31µM | TGFb COP inh inactive
CCCOc1ccc(C(=O)Nc2ccc(NC(=O)c3cccs3)cc2)cc1	none
Cc1nn(CCCC(=O)Nc2ccc(Br)cc2F)c(C)c1[N+](=O)[O-]	none
Cn1c(=O)oc2cc(S(=O)(=O)N3CCCC(C(=O)NC4CCCc5ccccc54)C3)ccc21 (stereo unspecified)	TGFb SMAD3 inh 0.562µM | TGFb confirm inconclusive | HepG2 tox-2 inconclusive | TGFb CCL64 inh inactive | TGFb COP inh inactive
CN(CCc1ccccc1)C(=O)c1cccc(NC(=O)Cc2cccc([N+](=O)[O-])c2)c1	TGFb SMAD3 inh 7.1µM, IL1B secr inh inconclusive | TGFb confirm inconclusive | HepG2 tox-2 inactive | TGFb CCL64 inh inactive | TGFb COP inh inactive
Clc1nc(CN2CCCCC2)nc2sc3c(c12)CCC3	none (no result: IL1B secr inh)
CC1(C)CC(=O)C2=C(C1)NC(=O)CC2	none (no result: Giardia killer)
COc1cccc(NC(=O)Nc2nc(SC(C)(C)C)ns2)c1	HT1080 IDH1KD tx inconclusive, TGFb SMAD3 inh 6.31µM, HT1080NT lethal inconclusive, IL1B secr inh -72.8 | TGFb confirm 10.3µM | HepG2 tox-2 inconclusive | TGFb CCL64 inh 8.2µM | TGFb COP inh inactive

From PubChem
